Our source for the outcome values is PubChem BioAssay AID624273 (Broad Institute, 2012).

Molecules are shown by their SMILES. The campaign covered roughly 1,000 compounds. About 230 (23%) were called active. Roughly 1% stayed inconclusive and do not appear here. The rule behind the calls is not given here. The list shows a part of the results. A call without a number means that no potency is given here. Potency and affinity values are given separately.

The target in the assay is Long-chain-fatty-acid--AMP ligase FadD28 (Mycobacterium tuberculosis (strain ATCC 25618 / H37Rv)) (UniProt P9WQ59). The experiment in a line: inhibitors of FadD28 bisubstrate probe binding, dose response, biochemical, fluorescence polarization, cherry-pick (AID 624273). Particulars: series mostly up to 50 µM.
Sequence of Long-chain-fatty-acid--AMP ligase FadD28 (Mycobacterium tuberculosis (strain ATCC 25618 / H37Rv)) (P9WQ59 whole entry, looked up): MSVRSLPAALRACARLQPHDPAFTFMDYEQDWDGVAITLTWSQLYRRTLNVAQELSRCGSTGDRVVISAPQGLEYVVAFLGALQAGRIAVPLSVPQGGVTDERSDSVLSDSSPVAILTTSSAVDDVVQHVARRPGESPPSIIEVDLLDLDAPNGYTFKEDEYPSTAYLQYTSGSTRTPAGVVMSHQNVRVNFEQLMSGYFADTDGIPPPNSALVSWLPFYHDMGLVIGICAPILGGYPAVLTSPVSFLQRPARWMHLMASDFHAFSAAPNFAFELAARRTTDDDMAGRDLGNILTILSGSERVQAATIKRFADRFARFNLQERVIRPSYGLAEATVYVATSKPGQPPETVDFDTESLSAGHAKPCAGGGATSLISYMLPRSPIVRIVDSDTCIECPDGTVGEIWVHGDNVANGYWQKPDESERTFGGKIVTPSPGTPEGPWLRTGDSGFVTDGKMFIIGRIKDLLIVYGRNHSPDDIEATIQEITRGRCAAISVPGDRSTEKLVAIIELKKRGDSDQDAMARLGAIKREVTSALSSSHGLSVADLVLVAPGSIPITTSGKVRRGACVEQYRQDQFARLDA
Take `O=C(c1cc(COc2ccc3c(c2)CCCC3)on1)N1CCCC1`: the call was inactive.
The value for `O=C(c1cccc(C(F)(F)F)c1)N1CCN(CCc2ccccc2)CC1` was “inactive”; that for `Cc1[nH]n(-c2ccc(Cl)cc2)c(=O)c1C=Nc1ccc(S(=O)(=O)N2CCOCC2)cc1` was “inactive”; that for `O=C(Cn1cc(S(=O)(=O)Cc2cccc([N+](=O)[O-])c2)c2ccccc21)N1CCOCC1` was “inactive”.
Next, `COC(=O)c1cc(S(=O)(=O)Nc2ccsc2C(=O)OC)oc1C`: “inactive”; `Cc1nnc(SCC(=O)Nc2ccc(F)cc2)n(N)c1=O`: “inactive”; `O=C1/C(=C/c2ccco2)SC(=S)N1CCC(=O)N1CCCCC1CCO` (centres undefined): “inactive”.
Next, `N#Cc1ccccc1NC(=O)CNc1ccc(Cl)c(C(F)(F)F)c1`: “inactive”; `COc1cc2c(cc1OC)C(=O)C(Br)CC2` (centres undefined): “inactive”.
`O=C(O)CSC(C(=O)Nc1ccc(C(F)(F)F)cc1)c1ccccc1` (centres undefined): the outcome was inactive.
Next, `COCc1[nH][nH]c(=O)c1C=Nc1ccc(C(F)(F)F)cc1`: “inactive”; `NS(=O)(=O)c1ccc(NC(=O)c2ccc3c(c2)OCO3)cc1`: “inactive”; `Cc1nonc1C(=O)N/N=C/c1ccc([N+](=O)[O-])o1`: “inactive”.
Consider `COC(=O)[C@]1(Cc2ccccc2)N[C@H](CN(C)S(=O)(=O)c2ccc(-c3ccccc3)cc2)[C@@H]2C(=O)N(C)C(=O)[C@@H]21`, for which the molecule was classed as inactive.
As to `COc1cccc(CN(C)C(=O)CC2C(=O)NCCN2C2Cc3ccccc3C2)c1` (centres undefined), the molecule was classed as inactive.
Next, `COc1cc(/C=C/c2ccc3cccc(O)c3n2)cc(OC)c1OC`: “inactive”; `Cc1ccn2c(Nc3ccccc3C)c(-c3ccccn3)nc2c1`: “inactive”.
Next, `Cc1nn(Cc2ccc(F)cc2)c2sc(C(=O)Nc3ccccc3N3CCOCC3)cc12`: “inactive”; `O=C1CCCC(=NNC(=O)c2cc3ccccc3cc2O)C1`: “inactive”; `O=C(O)CCC(=O)Nc1ccc(C(=O)OCC(=O)c2ccc(Cl)cc2)cc1`: “inactive”.
The value for `Cn1nc(CC(=O)NC2CCCCCCCCCCC2)c2ccccc2c1=O` was “inactive”; that for `O=C(Nc1cccc([N+](=O)[O-])c1)NC1CCCCCCC1` was “inactive”; that for `FC(F)Sc1ccc(NC(=S)NCc2ccccc2)cc1` was “inactive”.
Take `O=C(COC(=O)c1nc(Cl)ccc1Cl)NCc1ccccc1`: the molecule was classed as inactive.
The value for `CCCC(C(=O)NCCC(C)C)N(Cc1ccccc1)C(=O)c1snc(C(N)=O)c1N` (centres undefined) was “inactive”; that for `O=S(=O)(CCN1CCN(c2ccccc2O)CC1)c1cc(Cl)ccc1Cl` was “inactive”; that for `COc1ccc(NC(=O)Nc2ccc3c(c2)C(=O)N([C@@H](C)CO)C[C@@H](C)[C@@H](CN(C)S(=O)(=O)c2cccs2)O3)cc1` was “inactive”.
Next, `O=C(NN=Cc1ccc(N(CCCl)CCCl)cc1)c1cccnc1`: “inactive”.
Next, `CCN(CC)c1ccc(NC(=O)Nc2ccc(C(C)=O)cc2)cc1`: “inactive”.
As for `COc1ccc(Cl)cc1C(=O)Nn1c(-c2cccs2)nc2ccccc2c1=O`, the outcome was inactive.
Next, `O=C(Nc1ccc(F)cc1F)NC1CCCCCCC1`: “inactive”; `CCOc1ccc(N=C2SC(C(=O)Nc3ccccc3C#N)C(N)=C2C(=O)Nc2ccc(Cl)cc2)cc1` (centres undefined): “inactive”; `CCOc1ccc(NC(=O)Cn2sc3nc(C)cc(C)c3c2=O)cc1`: “inactive”.
The value for `c1ccc(-c2cc(-c3ccccc3)on2)cc1` was “inactive”; that for `CCCCC(=O)Nc1cc([N+](=O)[O-])ccc1Cl` was “inactive”.
On to `N#Cc1ccc(NCCc2ccccn2)c([N+](=O)[O-])c1`, for which the call was inactive.
Next, `CCS(=O)(=O)c1ncc(Cl)c(C(=O)Nc2ccc(S(=O)(=O)N3CCC(C)CC3)cc2)n1`: “inactive”; `c1ccc2cc(OCCCn3ccnc3)ccc2c1`: “inactive”; `CC12CCC(C(=O)NCCCn3ccnc3)(OC1=O)C2(C)C` (centres undefined): “inactive”.
The value for `Cc1nn(CC(=O)NCc2ccco2)c(C)c1[N+](=O)[O-]` was “inactive”; that for `CC(C)(C)c1ccc(Cn2nnc3c(=O)[nH]c(C4CCCN(C(=O)c5cccs5)C4)nc32)cc1` (centres undefined) was “inactive”; that for `COc1ccc(N=C2NC(=O)/C(=C\C=C\c3ccco3)S2)cc1` was “inactive”.
The value for `CCN(C(=O)c1cc(OC)c(OC)c(OC)c1)C1CCCCC1` was “inactive”; that for `CCc1cccc2c(C(=O)COC(=O)[C@@H]3CC(O)CN3S(=O)(=O)c3ccccc3[N+](=O)[O-])c[nH]c12` (some centres undefined) was “inactive”; that for `CCc1cccc2c(C(=O)COC(=O)c3ccccc3)c[nH]c12` was “inactive”.
In the case of `COc1ccc(C(C)=O)cc1COC(=O)c1cnc(C)cn1`, the molecule was called inactive.
In the case of `O=C(c1cc2cc(Br)ccc2oc1=O)N1CCCC1`, the molecule was classed as inactive.
Turning to `CC(C)CCOc1ccc(C(=O)N2CCCC2C(=O)O)cc1` (centres undefined), the molecule was classed as inactive.
Next, `C[C@@H]1CN([C@H](C)CO)C(=O)c2cc(NC(=O)Nc3ccc(C(F)(F)F)cc3)ccc2O[C@H]1CN(C)S(=O)(=O)c1cccs1`: “inactive”; `Cc1ccc(S(=O)(=O)Nc2ccc(O)c3ccccc23)c(C)c1`: “inactive”.
Turning to `Cc1noc(/C=C/N(C)C)c1S(=O)(=O)N1CCCC(C(=O)NC2CCCCC2C)C1` (centres undefined), the outcome was inactive.
Next, `CCOC(=O)c1cccc(P(=O)(C(C)(C)C)C(C)(C)C)c1`: “inactive”; `C=CC(COCc1ccccc1)N(C(=O)OC(C)(C)C)S(=O)(=O)c1ccccc1Br` (centres undefined): “inactive”; `C=CCC12C=C(OC)C(=O)OC(OC)(C1O)[C@H](c1ccc3c(c1)OCO3)[C@H]2C` (some centres undefined): “inactive”.
Next, `CCC1(CC)NC(=O)N(CC(=O)Nc2ccc(OCc3ccccc3)cc2)C1=O`: “inactive”; `Cc1ccc(S(=O)(=O)NCC(=O)OCC(=O)N2CCN(C(=O)c3ccco3)CC2)cc1C`: “inactive”; `CCc1cc(C(=O)O)c(NC(=O)C(c2ccccc2)c2ccccc2)s1`: “inactive”.
The value for `CN1c2ccsc2C(O)=C(C(=S)Nc2ccc(F)c(Cl)c2)S1(=O)=O` was “inactive”; that for `CC1(C)Cc2ccccc2C(=NCCCC(=O)O)N1` was “inactive”.
`Oc1c(Cl)cc(Cl)cc1/C=N/NC(=S)NC1CC2C=CC1C2` (centres undefined): the result was inactive.
Next, `CCCSc1ncc(Cl)c(C(=O)Nc2ccc(S(=O)(=O)N3CC(C)OC(C)C3)cc2)n1` (centres undefined): “inactive”; `C=CCC[C@@H](Cc1ccc(F)cc1)C(=O)OC[C@@H](NC(=O)[C@@H](CC=C)CC(=O)N(CCO)Cc1ccccc1)c1ccccc1`: “inactive”.
The value for `O=C(Nc1ccccc1F)NC1CCCCCCC1` was “inactive”.
In the case of `COC(=O)CN(c1ccc(OC)cc1)S(=O)(=O)c1ccc(OC)c(OC)c1`, the molecule was classed as inactive.
Take `COC(=O)C1=C(c2ccc3ccccc3c2)C[C@@H]2CC[C@H]1N2C(=O)N1CCC(O)CC1`: the call was inactive.
The value for `N=c1c(C(=O)NCc2ccco2)cc2c(=O)n3ccccc3nc2n1Cc1ccccc1` was “inactive”; that for `COC(=O)CCC(=O)N1CCCC(CO)(Cc2ccccc2F)C1` (centres undefined) was “inactive”.
Regarding `O=C(O)C1Sc2[nH]c(=O)sc2C2c3ccc(O)cc3OC(=O)C12` (centres undefined), the molecule was classed as inactive.
The value for `O=C(NC(NC(=S)Nc1c(Cl)cccc1Cl)C(Cl)(Cl)Cl)OCc1ccccc1` (centres undefined) was “inactive”.
